mHTT CaM bind = disrupts binding of mutant huntingtin to calmodulin; AlphaScreen His-mHTT/GST-CaM binding, luminescence; hit rate 3.6% among 190,000; P42858; inhibition, % at 15 µM;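 also: 0% = both proteins with DMSO and 100% = one protein alone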
Target sequence (P42858 whole entry, looked up, stated change not applied): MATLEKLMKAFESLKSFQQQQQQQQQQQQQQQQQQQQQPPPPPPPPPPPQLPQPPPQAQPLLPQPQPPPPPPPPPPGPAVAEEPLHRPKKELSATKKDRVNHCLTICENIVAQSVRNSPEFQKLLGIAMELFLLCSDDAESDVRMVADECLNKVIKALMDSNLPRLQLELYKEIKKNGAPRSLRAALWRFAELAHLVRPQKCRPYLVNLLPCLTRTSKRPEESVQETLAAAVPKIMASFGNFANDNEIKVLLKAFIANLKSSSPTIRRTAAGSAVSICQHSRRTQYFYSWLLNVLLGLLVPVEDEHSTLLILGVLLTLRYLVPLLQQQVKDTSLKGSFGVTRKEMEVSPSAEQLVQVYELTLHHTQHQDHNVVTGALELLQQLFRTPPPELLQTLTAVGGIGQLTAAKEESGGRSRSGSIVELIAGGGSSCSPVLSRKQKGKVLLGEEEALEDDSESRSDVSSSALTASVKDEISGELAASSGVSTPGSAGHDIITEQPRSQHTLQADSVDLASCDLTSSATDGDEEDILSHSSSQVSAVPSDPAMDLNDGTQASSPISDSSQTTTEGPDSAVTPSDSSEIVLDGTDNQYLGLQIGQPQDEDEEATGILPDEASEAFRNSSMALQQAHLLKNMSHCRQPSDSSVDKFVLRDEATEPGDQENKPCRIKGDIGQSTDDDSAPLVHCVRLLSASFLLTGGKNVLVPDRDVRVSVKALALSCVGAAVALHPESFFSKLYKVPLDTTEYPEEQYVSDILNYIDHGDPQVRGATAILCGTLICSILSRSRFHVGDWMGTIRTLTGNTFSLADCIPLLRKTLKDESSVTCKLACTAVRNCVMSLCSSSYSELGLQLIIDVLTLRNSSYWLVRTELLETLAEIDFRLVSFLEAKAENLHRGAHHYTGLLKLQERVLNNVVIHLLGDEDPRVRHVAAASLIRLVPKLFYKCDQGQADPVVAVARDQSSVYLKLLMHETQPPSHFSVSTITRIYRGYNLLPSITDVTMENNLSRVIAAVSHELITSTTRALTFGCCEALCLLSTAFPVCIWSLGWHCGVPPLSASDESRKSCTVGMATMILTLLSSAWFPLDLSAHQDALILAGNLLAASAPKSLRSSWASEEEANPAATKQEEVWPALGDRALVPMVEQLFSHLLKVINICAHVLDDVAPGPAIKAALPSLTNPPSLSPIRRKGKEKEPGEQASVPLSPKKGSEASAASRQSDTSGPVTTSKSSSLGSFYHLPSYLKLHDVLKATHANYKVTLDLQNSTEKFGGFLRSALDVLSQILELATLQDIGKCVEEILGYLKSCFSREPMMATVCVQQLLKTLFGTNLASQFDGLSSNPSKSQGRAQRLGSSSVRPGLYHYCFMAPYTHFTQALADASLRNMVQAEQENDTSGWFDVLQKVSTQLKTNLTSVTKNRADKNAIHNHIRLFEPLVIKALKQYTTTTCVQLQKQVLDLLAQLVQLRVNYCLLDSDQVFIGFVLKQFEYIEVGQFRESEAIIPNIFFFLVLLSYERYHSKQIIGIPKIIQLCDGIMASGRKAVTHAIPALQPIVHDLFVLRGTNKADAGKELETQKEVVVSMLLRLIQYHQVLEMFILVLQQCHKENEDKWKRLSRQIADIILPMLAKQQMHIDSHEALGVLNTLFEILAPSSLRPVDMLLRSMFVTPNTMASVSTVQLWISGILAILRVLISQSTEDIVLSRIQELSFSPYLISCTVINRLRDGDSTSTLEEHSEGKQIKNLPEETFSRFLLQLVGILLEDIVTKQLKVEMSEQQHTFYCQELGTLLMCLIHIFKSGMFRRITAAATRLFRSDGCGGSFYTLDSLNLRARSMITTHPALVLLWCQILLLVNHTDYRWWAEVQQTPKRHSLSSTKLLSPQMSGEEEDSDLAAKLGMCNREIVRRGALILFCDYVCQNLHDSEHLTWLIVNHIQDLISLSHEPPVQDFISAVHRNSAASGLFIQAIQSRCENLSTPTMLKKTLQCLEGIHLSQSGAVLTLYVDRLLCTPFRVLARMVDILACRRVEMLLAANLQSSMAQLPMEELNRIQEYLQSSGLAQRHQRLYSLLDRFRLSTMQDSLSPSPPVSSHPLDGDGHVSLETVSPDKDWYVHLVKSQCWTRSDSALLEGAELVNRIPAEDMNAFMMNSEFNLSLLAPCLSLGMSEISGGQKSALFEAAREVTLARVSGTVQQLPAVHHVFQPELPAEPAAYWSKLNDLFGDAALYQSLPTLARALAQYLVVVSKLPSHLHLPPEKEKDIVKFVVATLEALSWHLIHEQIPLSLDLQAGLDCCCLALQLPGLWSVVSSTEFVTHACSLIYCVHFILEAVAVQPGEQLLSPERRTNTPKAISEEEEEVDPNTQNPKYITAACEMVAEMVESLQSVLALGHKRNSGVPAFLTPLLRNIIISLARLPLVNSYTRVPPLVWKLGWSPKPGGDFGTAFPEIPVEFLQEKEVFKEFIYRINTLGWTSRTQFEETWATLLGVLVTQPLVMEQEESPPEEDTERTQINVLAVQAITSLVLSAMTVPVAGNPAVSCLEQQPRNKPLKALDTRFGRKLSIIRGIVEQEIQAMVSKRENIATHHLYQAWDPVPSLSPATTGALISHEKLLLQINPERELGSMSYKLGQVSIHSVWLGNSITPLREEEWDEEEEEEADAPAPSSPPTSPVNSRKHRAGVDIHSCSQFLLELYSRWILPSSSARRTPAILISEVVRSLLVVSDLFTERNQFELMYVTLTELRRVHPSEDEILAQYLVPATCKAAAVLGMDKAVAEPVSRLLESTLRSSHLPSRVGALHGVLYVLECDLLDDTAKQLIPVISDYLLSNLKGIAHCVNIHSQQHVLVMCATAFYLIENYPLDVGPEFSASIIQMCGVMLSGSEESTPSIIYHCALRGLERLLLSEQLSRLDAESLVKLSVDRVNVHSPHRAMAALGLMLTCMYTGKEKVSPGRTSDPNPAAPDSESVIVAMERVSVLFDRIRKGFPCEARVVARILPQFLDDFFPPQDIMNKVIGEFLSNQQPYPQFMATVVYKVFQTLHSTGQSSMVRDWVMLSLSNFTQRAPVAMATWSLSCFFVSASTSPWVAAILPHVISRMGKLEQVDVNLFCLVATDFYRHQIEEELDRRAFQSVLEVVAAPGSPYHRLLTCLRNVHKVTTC
Pf apPOL block = Pf-apPOL DNA polymerase inhibition; inhibition, % at 10 µM; Recombinant Pf-apPOL, molecular beacon fluorescence, 1.5 h; hit rate 0.25% among 210,000
* marks the source's active call; other numbers are inactive results; x = no result shown; + = active, no number. An excerpt weighted towards active compounds, which were near 3.6% of everything screened. Rule as the data show it: active = inhibition above about 50%; inactive = the rest.

SMILES | mHTT CaM bind | Pf apPOL block
CCOC(=O)C1CCN(c2nc(-c3ccc(C)cc3)nnc2C)CC1 | 15 | -3
CC(C)CSC1=NSC2=NC(=O)/C(=C\c3ccc([N+](=O)[O-])o3)C(=N)N12 | 79* | -3
Cc1ccc(C)c(N2CCN(C(=O)C3CCN(c4ccncc4)CC3)CC2)c1 | 0 | -3
COCCNC(=O)CC1CCN(S(=O)(=O)c2c(C)noc2C)CC1 | -8 | -8
C=CCNC(=O)Nc1nc(CSC)cs1 | -15 | -2
Cc1cc(OCC(=O)Nc2cc(F)ccc2F)nc(N2CCC(C)CC2)n1 | -4 | -2
O=C(CSc1ccc(F)cc1)N1CCN(C(=O)C2CC2c2ccccc2)CC1 (stereo not drawn) | -13 | -11
COc1cc([N+](=O)[O-])cc2c1NC(c1ccc(Br)cc1)C1CC=CC21 (stereo not drawn) | 33 | -1
N=C1NC(=O)CC(C(=O)Nc2ccc(Cl)cc2Cl)S1 (stereo not drawn) | 2 | -4
COCCn1cc2c3c(cccc31)CN(C(=O)NCc1ccccc1)CC2 | 6 | -1
COc1ccc(OC)c(Nc2ncc3c(n2)CCN(CCc2ccccc2)C3)c1 | 59* | -3
O=C(c1ccc(N2CCNC(c3ccccc3)C2)nc1)N1CCCC1 (stereo not drawn) | 7 | -4
CC(Oc1cccc(F)c1)C(=O)NCCOc1ccccc1 (stereo not drawn) | -6 | -4
Cc1ccc(NC(=O)N2CCOc3ccccc32)cc1F | -8 | -7
Cc1cc(C)cc(S(=O)(=O)NCCC2CCN(C(=O)c3ccccc3)CC2)c1 | 27 | -5
COc1ccc(C=C2Oc3c(ccc4c3CN(Cc3ccco3)CO4)C2=O)c(OC)c1OC | 66* | -24
S=c1[nH]nc(-c2cc(-c3ccccc3)n[nH]2)n1/N=C/C=C/c1ccco1 | + | x
COc1cccc(/C=C2\N=C(c3cccc(OC)c3)OC2=O)c1 | 2 | 0
COc1ccc(-c2cc(C(F)(F)F)n3ncc(C(=O)Nc4ccccn4)c3n2)cc1OC | -2 | -8
COCCN1CCC(N2CCCN(C(=O)c3cccn3C)CC2)C1=O (stereo not drawn) | 15 | -4
COCOCCn1cc(CN2CCS(=O)(=O)N(Cc3ccc(-c4ccc(Cl)cc4)cc3)C(C)C2=O)nn1 (stereo not drawn) | 14 | -21
COc1ccc(C2CN(C(=O)CC(C)(C)C)CC2C(=O)N2CCCCC2)cc1 (stereo not drawn) | 3 | 0
Cc1cccc(N2C(=O)NC(=O)/C(=C\c3cn(CC(=O)N4CCOCC4)c4ccccc34)C2=O)c1 | -2 | -5
COc1ccc(S(=O)(=O)N=C2C=C(C(C)C)C(=O)C=C2C)cc1 | -2 | 5
O=C(C(c1ccccc1)c1ccccc1)N1CCN(c2ccc([N+](=O)[O-])cc2)CC1 | 3 | -8
SMILES | mHTT CaM bind | Pf apPOL block
CC(C)(C)N=C1Nc2ncccc2NC12CCN(C(=O)c1cc(-c3cccs3)[nH]n1)CC2 | 57* | -3
Fc1ccc(C2Nc3c(F)cccc3C3C=CCC32)cc1 (stereo not drawn) | 57* | -6
O=C1CSC(c2cn(-c3ccccc3)nc2-c2ccc(Cl)cc2)N1Cc1cccnc1 (stereo not drawn) | 58* | -4
O=c1[nH]c(=O)c2sc3nc4c(c(C(F)(F)F)c3c2[nH]1)CCC4 | -4 | x
CCn1c(=O)c2ccnn2c2ccc(C(=O)Nc3ccc(F)cc3)cc21 | -8 | -9
CC(=O)Nc1ccccc1NC(=O)c1ccccc1[N+](=O)[O-] | 60* | 1
CSc1nnc2c(n1)OC(/C=C/c1ccco1)Nc1ccccc1-2 (stereo not drawn) | 46 | 0
COc1ccccc1N(CC(N)=O)S(=O)(=O)c1ccccc1 | -6 | -5
COc1ccc(NC(=O)N2CCc3[nH]cnc3C2c2ccccn2)cc1OC (stereo not drawn) | 91* | -7
O=C1S/C(=C\c2ccc(O)c(O)c2)C(=O)N1c1ccc(Cl)cc1 | 88* | -6
O=C1c2[nH]nc(-c3ccc(F)cc3)c2C(c2ccccc2[N+](=O)[O-])N1c1ccccc1 (stereo not drawn) | 83* | -1
CCn1c(N2CCC(C(=O)NCc3ccco3)CC2)cc(=O)n(C)c1=O | 52* | -4
NC(=O)c1oc2ccccc2c1NC(=O)CCCS(=O)(=O)c1ccc(Cl)cc1 | 4 | -1
O=C1NN(c2ccc(Cl)c(Cl)c2)C(=O)/C1=C/c1cc2c(cc1[N+](=O)[O-])OCO2 | 75* | -3
O=[N+]([O-])c1cc(CN2CCCCC2)c2cccnc2c1O | 100* | 0
COc1ccc2c(c1)C(C)(C)C1(C=Cc3cc([N+](=O)[O-])cc(OC)c3O1)N2C (stereo not drawn) | 61* | 3
Cc1ccc2nc(-c3cc(N=Cc4ccc([N+](=O)[O-])cc4)ccc3O)oc2c1 | 15 | 7
CC(=O)NC(c1ccc(C(C)C)cc1)c1ccc2cccnc2c1O (stereo not drawn) | 100* | -34
COc1ccc(CC(=O)Nc2nnc(C3CC(=O)N(c4ccc(OC)cc4)C3)o2)cc1 (stereo not drawn) | 15 | -4
CC(C)C(=O)N1CCN(c2nc3c(s2)CC(C(=O)NC2CCCC2)CC3)CC1 (stereo not drawn) | 3 | -1
COc1ccc(NC(=O)c2cc(N3CCOCC3)c3cc(C)ccc3n2)cc1Cl | 10 | -3
CCOc1ccc(N2CC(NC(=O)NCCc3ccc(S(N)(=O)=O)cc3)CC2=O)cc1 (stereo not drawn) | -9 | 0
CC1CCCC(C)N1CC(O)COc1ccc(C23CC4CC(CC(C4)C2)C3)cc1 (stereo not drawn) | 100* | 0
COc1ccc(OCC(=O)Nc2cc(-c3nc4ncccc4o3)ccc2C)cc1 | 8 | -3
CC(C)c1ccc(OCC(=O)Nc2ccccc2NC(=O)c2ccccc2Cl)cc1 | -11 | -11
SMILES | mHTT CaM bind | Pf apPOL block
COc1ccc(NC(=O)C(NC(=O)c2cnccn2)c2ccc(C)cc2)cc1 (stereo not drawn) | 7 | -4
NS(=O)(=O)c1ccc(NC(=O)CN2CC(=O)Oc3ccccc32)cc1 | 98* | -166
COc1ccccc1NC(=O)N1CCCC(C)(C(=O)NCc2ccc(F)cc2)C1 (stereo not drawn) | 3 | 1
Cc1cc(C)c(-c2[nH]ncc2-c2nc3ccccc3s2)c(O)c1 | 86* | -10
CC1c2cccn2CCN1C(=O)Nc1cccc(C(F)(F)F)c1 (stereo not drawn) | 21 | -3
CCN1C(=O)C2(SCCN2C(=O)c2cccc(F)c2)c2cc(F)ccc21 (stereo not drawn) | 56* | 8
COc1cccc(CNC(=O)c2c[nH]n3c(=O)c(Cc4ccc(C)cc4)c(C)nc23)c1 | 61* | -17
COc1ccc(NC(=O)C2CCN(c3cc(=O)n(C)c(=O)n3C)CC2)c(OC)c1 | 44 | 5
O=c1cc(CN2CCCCC2)nc(N2CCN(Cc3ccccc3Cl)CC2)[nH]1 | 7 | -1
COc1ccc(Cl)cc1NC(=O)C1CCCN(c2nccc(C)n2)C1 (stereo not drawn) | -9 | -1
O=[N+]([O-])c1ccc(Cl)c(Nc2nc3nonc3nc2Nc2cc([N+](=O)[O-])ccc2Cl)c1 | 98* | x
CC(=O)Oc1ccc2c(=O)c(Oc3ccccc3)coc2c1 | 20 | -7
O=C(Nc1cc(F)ccc1F)C1CCN(c2ncnc3c2nc2n3CCCCC2)CC1 | 1 | -3
O=C(Nc1c2c(nn1-c1ccc([N+](=O)[O-])cc1)CS(=O)(=O)C2)c1cccs1 | 5 | -2
O=[N+]([O-])c1cccc(-c2noc(COc3ccc(Br)cc3)n2)c1 | 0 | 3
O=C(NCc1cc(F)cc(F)c1)C1CCN(c2cncnc2N2CCCCC2)CC1 | 7 | 6
CC(C)C(=O)Nc1cccc(NC(=O)C(c2ccccc2)c2ccccc2)c1 | 5 | -3
